We go through 29 molecules from PubChem BioAssay (NCATS).

Records with an inconclusive call do not appear. Active and inactive are the calls of the source. Calls come from the whole dose curve; as a rule, active = well fitted activation curve with a large enough effect; inconclusive = small, poorly fitted or top-dose-only effect; inactive = flat fitted curve, though single readings scatter.

The test is described as follows: Primary redox qHTS assay for identification of artifact compounds. (AID 1845223).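 Note: 0% = DMSO and 100% = reference compound.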 The note with it: Amplex Red/HRP redox cycling with DTT, fluorescence; series mostly up to 53.8 µM; redox activity (% of DA3003): at the top concentration. The essentials: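 Amplex Red (25 uM) and HRP (250 mU/mL) in HBSS, with compounds for 15 min, then 250 uM DTT for 30 min, room temperature, dark. Fluorescence 525/598 nm read; normalized to DMSO and 10 uM DA3003; Hill fit.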
Consider `Cn1nccc1-c1ccccc1Oc1ccc(S(=O)(=O)Nc2nccs2)cc1C#N`, for which the “redox activity (% of DA3003)” value was 14.9% (inactive).

Regarding `CC1=C[C@H]2[C@@H](CC1=O)[C@H](C)C[C@H](O)[C@H]2C(C)C`, the “redox activity (% of DA3003)” value was 9.53% (inactive).

Consider `C=C1CC[C@H]2[C@@](C)(CCC(OC3OC(CO)C(O)C(O)C3O)[C@@]2(C)CO)C1C(=O)CC1=CCOC1=O` (some centres undefined), for which the “redox activity (% of DA3003)” value is -16.7% [at 25.6 µM] (inactive).

Consider `Cc1c(F)cc(C(=O)NC2CC2)cc1-c1ccc(C(=O)NCC(C)(C)C)cn1`, for which the “redox activity (% of DA3003)” value is -5.73% (inactive).

With `C/C(=C\CC[C@H](CO)[C@@H]1CC[C@]2(C)C3=C(CC[C@@]12C)[C@@]1(C)CCC(=O)C(C)(C)C1CC3)C(=O)O` (some centres undefined), the “redox activity (% of DA3003)” value was -0.439% [at 25.6 µM] (inactive).

Consider `CCOC(=O)COc1ccc2c(c1)C[C@@H](NC[C@H](O)c1cccc(Cl)c1)CC2`, for which the “redox activity (% of DA3003)” value is 19.6% (inactive).

Take `CC(=O)NC1C(OC2CCC3(C)C(CCC4(C)C3CC=C3C5CC(C)(C)CCC5(C(=O)O)C(O)CC34C)C2(C)C)OC(CO)C(O)C1O` (centres undefined): the “redox activity (% of DA3003)” value was 15.3% [at 25.6 µM] (inactive).

`CC(C)(Oc1ccc(-c2nc3cc(Cl)ccc3s2)cc1)C(=O)O`: the “redox activity (% of DA3003)” value was 19.5% (inactive).

For the molecule `Cn1cc(CCn2cnc(-c3cnn(C)c3)c2-c2ccc(C#N)cc2)cn1`, the “redox activity (% of DA3003)” value was -2.65% (inactive).

`C[C@]12CC[C@@H]3c4ccc(O)cc4CC[C@H]3[C@@H]1C[C@@H](O[C@@H]1O[C@H](C(=O)O)[C@@H](O)[C@H](O)[C@H]1O)[C@@H]2O`: the “redox activity (% of DA3003)” value is -0.309% (inactive).

As for `Cc1nc(-c2cccnc2)sc1C(=O)Nc1ccccc1-c1cn2c(CN3CCOCC3)csc2n1`, the “redox activity (% of DA3003)” value was -3.68% (inactive).

In the case of `C=CC(C)(CC/C=C(\C)C(=O)OC[C@H]1O[C@@H](OC(C)(C=C)CC/C=C(\C)C(=O)O[C@H]2[C@H](O)[C@@H](O)[C@H](OC(C)(C=C)CC/C=C(\C)C(=O)O)O[C@@H]2CO)[C@H](O)[C@@H](O)[C@@H]1O)O[C@@H]1O[C@H](CO)[C@@H](O)[C@H](O)[C@H]1O` (some centres undefined), the redox activity (% of DA3003) was 0.215% [at 11.5 µM] (inactive).

As to `COC(=O)C(CC1CCCC1)c1ccc(S(C)(=O)=O)cc1` (centres undefined), the “redox activity (% of DA3003)” value is -0.636% (inactive).

Take `CC1=C2CC(C)(C)CC2C(O)C2=C(C1)C(=O)OC2O` (centres undefined): the “redox activity (% of DA3003)” value was -5.99% (inactive).

In the case of `O=C1C[C@@]2(C(=O)N1)C(=O)N(Cc1ccc(Br)cc1F)C(=O)c1cccn12`, the “redox activity (% of DA3003)” value is 4.98% (inactive).

As to `CC(C(=O)Nc1cc(C#N)ccc1CCCC(=O)O)c1ccc(F)c2ccccc12` (centres undefined), the “redox activity (% of DA3003)” value is -2.26% (inactive).

In the case of `C[C@@H]1O[C@@H](O[C@H]2[C@@H]3C=CO[C@@H](O[C@@H]4O[C@H](CO)[C@@H](O)[C@H](O)[C@H]4O)[C@@H]3[C@@]3(CO)O[C@@H]23)[C@H](O)[C@H](OC(=O)/C=C/c2ccc(O)c(O)c2)[C@H]1O`, the “redox activity (% of DA3003)” value was -4.14% [at 25.6 µM] (inactive).

For the molecule `CCOC(=O)c1ccc(NC2CCCCC2)c(N)c1`, the “redox activity (% of DA3003)” value is -4.83% (inactive).

With `C[C@H]1[C@H](C)CC[C@]2(C(=O)O)CC[C@]3(C)C(=CCC4[C@@]5(C)C[C@@H](O)[C@H](O)C(C)(C)C5CC[C@]43C)[C@H]12` (some centres undefined), the “redox activity (% of DA3003)” value is -12% [at 25.6 µM] (inactive).

Regarding `CCCCC(=O)N1c2ccccc2NC2=C(C(=O)CCC2)C1c1ccccc1Cl` (centres undefined), the “redox activity (% of DA3003)” value is 15.3% (inactive).

On to `CC1=CC2=C(C)C(=O)[C@](C)(O)[C@H](O)C2=CO1`, for which the “redox activity (% of DA3003)” value is -9.95% (inactive).

With `C[C@]1(O)CC[C@@H]2C(C(=O)O)=CO[C@@H](O[C@@H]3O[C@H](CO)[C@@H](O)[C@H](O)[C@H]3O)[C@@H]21`, the “redox activity (% of DA3003)” value was -15.8% (inactive).

For `O=C(N[C@H](Cc1ccccc1)C(=O)O)c1sc2cc(F)ccc2c1Cl`, the “redox activity (% of DA3003)” value was 13% (inactive).

As for `CC1=CC(=O)[C@]2(O[C@@H]3O[C@@H](C)[C@H](O)[C@@H](O)[C@H]3O)C=CO[C@@H](O[C@@H]3O[C@H](CO)[C@@H](O)[C@H](O)[C@H]3O)[C@H]12`, the “redox activity (% of DA3003)” value was -5.18% [at 25.6 µM] (inactive).

Turning to `CCC1OC(=O)C(C)CC(C)C(=O)/C(C)=C/C(C)C(=O)/C=C/C1(C)O` (centres undefined), the “redox activity (% of DA3003)” value was -0.882% (inactive).

Regarding `N[C@@H](CC(=O)Nc1ccc(Oc2cc(F)c(F)cc2Br)cc1)C(=O)O`, the “redox activity (% of DA3003)” value is 11.8% (inactive).

Take `O=C(O)[C@H](Cc1ccccc1)Oc1ccc(-c2ccccc2)cc1`: the “redox activity (% of DA3003)” value was 14.1% (inactive).

As for `CNC(=O)c1ccc2c(c1)CCO[C@H]2CCN1CCN(c2ccc(C(N)=O)cc2)CC1`, the “redox activity (% of DA3003)” value was 19.4% (inactive).

Consider `COc1ccc(NC(=O)c2ccc(-c3ccc(C(N)=O)cc3C)cc2)cc1N1CCN(C)CC1`, for which the “redox activity (% of DA3003)” value is 5.22% (inactive).
